TGFb SMAD3 inh = qHTS for Inhibitors of TGF-b. HepG2 CAGA-GFP TGF-b/SMAD3 reporter, GFP fluorescence, 18 h; TGF-beta stimulated, 500 pg/mL final. Potency, µM (highest dose often 46.1 µM), inactives show at the highest dose activity, negative = inhibition, hits mostly inhibitors. actives 1.2% (n = 410,000); note: % is set by controls: 0 for no effect and ±100 for the full control effect; nearly all actives have a fitted effect of over 65% in size
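TGF-beta reporter screen: HEPG2 CAGA-GFP, 1% FBS, 500 pg/mL TGF-beta final, 18 h; per-cell GFP summed per well; curves fitted and categorized by class.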
RORgamma inh = qHTS for inhibitors of ROR gamma transcriptional activity | Nuclear receptor ROR-gamma (Mus musculus), P51450 | Drosophila S2 Gal4-RORgamma UAS-luciferase reporter, 20 h | Potency, µM (doses to about 53.6 µM), for the others: at the highest dose activity change, negative = inhibition, hits mostly inhibitors | actives 5.4% (n = 310,000) | AID 2551, 2010; note: % is set by controls: 0 for no effect and ±100 for the full control effect; nearly all actives have a fitted effect of over 60% in size
Target sequence (P51450 whole entry, looked up, the tested form may be a part): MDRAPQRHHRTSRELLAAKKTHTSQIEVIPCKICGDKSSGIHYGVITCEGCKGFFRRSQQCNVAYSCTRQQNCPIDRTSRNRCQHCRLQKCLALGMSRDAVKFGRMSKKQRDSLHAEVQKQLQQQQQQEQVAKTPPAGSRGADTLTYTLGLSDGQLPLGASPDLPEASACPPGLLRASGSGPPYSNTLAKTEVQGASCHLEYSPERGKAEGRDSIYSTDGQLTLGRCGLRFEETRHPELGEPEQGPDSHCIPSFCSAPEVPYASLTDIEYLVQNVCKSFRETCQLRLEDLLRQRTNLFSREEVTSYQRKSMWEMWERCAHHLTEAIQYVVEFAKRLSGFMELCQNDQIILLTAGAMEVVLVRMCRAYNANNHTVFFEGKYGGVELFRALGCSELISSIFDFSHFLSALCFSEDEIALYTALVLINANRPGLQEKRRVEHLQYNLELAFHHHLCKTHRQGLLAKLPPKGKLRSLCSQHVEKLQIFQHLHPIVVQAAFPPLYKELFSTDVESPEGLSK
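Using a luciferase readout, inhibitors were identified by reduced reporter activity in Drosophila cells coexpressing a copper-inducible Gal4–ROR gamma fusion and UAS-driven Photinus luciferase, incubated 20 hr after 700 uM copper sulfate.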
HepG2 viability = qHTS for Inhibitors of TGF-b: Cytotox Counterscreen | HepG2 CAGA-GFP viability, ATP luminescence, 18 h | Potency, µM (doses to about 46.1 µM), without a hit: at the top dose activity change, negative = cytotoxicity, most hits filed as cytotoxic | actives 0.76% (n = 410,000) | AID 588856, 2011
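HepG2 CAGA-GFP cells (1000/well, DMEM with 1% FBS) received compound, then TGF-beta at 500 pg/mL final, and were incubated 18 hours at 37 degrees C. Viability was read by CellTiter-Glo luminescence. Media-only wells were set as complete cell-killing and DMSO as no toxicity.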
S2 tox = Viability Counterscreen for Primary qHTS for Inhibitors of ATXN expression. AID 651635, 2014. Potency, µM (series often up to 56.7 µM), usual class: cytotoxic. actives 0.49% (n = 400,000). S2 cells (HEK-293 line with an ATXN2-luciferase reporter) viability, CellTiter-Fluor protease fluorescence, 24 h; note: nearly all actives have a fitted effect of over 40% in size
Gal4-VP16 FLuc = VP16 counterscreen qHTS for inhibitors of ROR gamma transcriptional activity; Potency, µM (highest dose often 53.6 µM), for inactives: at the highest dose activity, negative = inhibition, most hits filed as inhibitors; actives 3.5% (n = 310,000); AID 2546, 2010; Drosophila S2 Gal4-VP16 UAS-luciferase, luminescence, 20 h;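 note: Gal4-VP16 expression switched on by copper sulfate through the metallothionein promoter; % is set by controls: 0 for no effect and ±100 for the full control effect; nearly all actives have a fitted effect of over 50% in size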
ATXN2 expr inh = Primary qHTS for Inhibitors of ATXN expression; HEK-293 ATXN2-luciferase reporter, luminescence, 24 h; Potency, µM (series often up to 57 µM), without a hit: at the top dose activity change, negative = inhibition, actives largely listed as inhibitors; actives 0.72% (n = 360,000); note: % is set by controls: 0 for no effect and ±100 for the full control effect; nearly all actives have a fitted effect of over 55% in size
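qHTS (up to 57 uM final) was run with 24 h compound exposure of reporter cells at 37 °C. Each well was multiplexed: SteadyGlo luminescence measured ATXN2-luciferase expression after a fluorogenic Gly-Phe-AFC viability readout (25 uM final).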
An asterisk follows results filed as active; i = inactive; ? = inconclusive; / = no result shown; [ ] = remark or other dose. An excerpt weighted towards active compounds, which were near 6.3% of everything screened. Calls come from the whole dose curve; as a rule, active = well fitted curve in the direction sought with a large enough effect; inconclusive = small, poorly fitted or top-dose-only effect, or another doubt; inactive = no such curve, though single readings can be large; an effect the other way counts as inactive or inconclusive. Potency is the fitted concentration of half-maximal effect.

SMILES	TGFb SMAD3 inh	RORgamma inh	HepG2 viability	S2 tox	Gal4-VP16 FLuc	ATXN2 expr inh
Cc1ccc(C(=O)n2c(N)nc3ccccc32)cc1	-8%	1.6µM*	-37%	i	6.3µM*	2.8µM*
CCNC(=O)C[C@@H]1N=C(c2ccc(Cl)cc2)c2cc(OC)ccc2-n2c(C)nnc21	/	/	/	/	/	63%
CC(=O)O[C@@H]1C[C@@]2(C)C(c3ccoc3)C[C@H]3O[C@]32[C@]2(C)C(=O)C(O)=C3C(C)(C)C(=O)C=C[C@]3(C)C12 (stereo partly drawn)	/	?	/	/	13µM*	/
COc1ccc2c3c1O[C@H]1[C@H](O)CC[C@H]4[C@@H](C2)N(C)CC[C@@]341	/	/	/	i	/	3%[116 µM]
OC12C3C4CC5C6C4C1C6C(C53)N2CCc1cccc(F)c1 (stereo not drawn)	/	-2%	/	/	0%	/
CC[C@H]1[C@@H]2C[C@H]3[C@@H]4N(C)c5ccccc5[C@]45C[C@@H](C2[C@H]5O)N3[C@@H]1O (stereo partly drawn)	/	/	/	i	/	/
Cn1c(=O)cc(OCCCC(=O)N2CCC3(CC2)OCCO3)c2ccccc21	12%	?	-12%	i	7%	30%
CC[C@@]1(O)C(=O)OCc2c1cc1n(c2=O)Cc2cc3cc(O)ccc3nc2-1	/	?	/	/	?	0.038µM*
O=C(N[C@@H]1N=C(c2ccccc2F)c2cccc3c2N(CC3)C1=O)c1cc2ccccc2[nH]1	/	/	/	i	/	84%
Fc1ccc(C(OCCN2CCCC2)c2ccc(F)cc2)cc1	9%	-36%	-4%	i	-8%	-14%
ClC1=C(Cl)C2(Cl)C3C(Cl)C(Cl)CC3C1(Cl)C2(Cl)Cl (stereo not drawn)	/	-19%	/	/	-5%	/
Cn1ncnc2c(=O)n(C)c(=O)nc1-2	0.11µM*	0.04µM*	0.2µM*	4.5µM*	0.63µM*	3.5µM*
CC1(C)C2C[C@@H](O)[C@]3(C)C(CC[C@@]4(C)[C@H](c5ccoc5)C[C@H]5O[C@]543)[C@@]2(C)[C@@H](O)C[C@H]1O (stereo partly drawn)	/	-38%	/	/	-2%	/
Nc1cccc(NP(=O)(c2ccccc2)c2ccccc2)c1	5%	1%	39%	i	2%	/
CN1C(=O)[C@]23CC4=CC=C[C@H](O)[C@H]4N2C(=O)[C@@]1(CO)SS3	/	0.045µM*	/	/	0%	/
Cc1ccc(-c2nc3c(=O)n(C)c(=O)nc-3n(C)n2)cc1	0.79µM*	/	1µM*	/	/	/
CC1OC(OC2C=C3CCC4C(CCC5(C)C(c6ccc(=O)oc6)CCC45O)C3(C)CC2)C(O)C(OC2OC(CO)C(O)C(O)C2O)C1O (stereo not drawn)	0.4µM*	/	-54%	?	/	0.0075µM*
COC(=O)C1=C(c2cccc(C#N)c2)C[C@@H]2CC[C@H]1N2C(=O)NCc1cc(C)oc1C(F)(F)F	-8%	/	-36%	i	/	-12%
COc1c2c(cc3c1OCO3)C13C=CC(OC)CC1N(C2)CC3O (stereo not drawn)	/	0%	/	/	-3%	/
CSSC	/	10%	/	/	-1%	/
CC(=O)OC1C[C@@]2(C)C(c3ccoc3)C[C@H]3O[C@@]32[C@@]2(C)C(=O)C(O)=C3C(C)(C)C(=O)C=C[C@]3(C)C12 (stereo partly drawn)	/	3.2µM*	/	/	3.2µM*	/
S=C(Nc1ccccc1)Nc1cccc(Br)c1	-6%	11µM*	-5%	i	8%[10 µM]	/
O=C(O)C(Cl)Br (stereo not drawn)	/	8%	/	/	1%	/

Source: PubChem
